Assay [1] is described as follows: ATG_CRE_CIS: Attagene CIS-FACTORIAL HepG2 Assay for human cAMP Responsive Element (CRE) binding protein 3 (AID 2282926). Conditions: HepG2 CRE cis-reporter, Attagene multiplexed mRNA; actives raise or lower the signal. The method in brief:
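Human liver HepG2, transient MRTU transfection, 24 h compound exposure. Total RNA → oligo(dT) RT → PCR → 6-FAM primer extension → HpaI cut → CE. Activity called both directions vs DMSO.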

Assay [2] deals with CCAAT/enhancer-binding protein beta (Homo sapiens) (UniProt P17676). Kind of assay: ATG_C_EBP_CIS: Attagene CIS-FACTORIAL HepG2 Assay for human CCAAT/Enhancer Binding Protein (C/EBP) beta (AID 2282927). Conditions: HepG2 Attagene cis-factorial transcription factor reporter; actives raise or lower the signal. The method in brief: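 Endogenous C/EBPb-driven reporter transcripts measured in transfected human HepG2 cells at 24 h via RT-PCR and capillary electrophoresis of labelled fragments. Activity fitted in both directions relative to DMSO baseline.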

Assay [3] can be described thus: ATG_DR4_LXR_CIS: Attagene CIS-FACTORIAL HepG2 Assay for human Liver X Receptor (LXR), DR4 submotif (AID 2282929). Conditions: HepG2 Attagene DR4 cis-reporter, mRNA transcription; actives raise or lower the signal. The method in brief: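 Measures endogenous transcription factor activity via a DR4-driven reporter transcript in human HepG2 cells. Compounds incubated 24 h; mRNA quantified by RT-PCR and capillary electrophoresis, analysed as gain or loss of signal versus DMSO.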

Assay [4] is described as follows: ATG_AP_2_CIS: Attagene CIS-FACTORIAL HepG2 Assay for human Activator Protein 2 (AP-2) (AID 2282932). The following applies: HepG2 AP-2 cis-reporter, Attagene transcription factor profiling; actives raise or lower the signal. The method in brief: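 HepG2, transient MRTU transfection, cis-regulated reporters; 24 h compound exposure; RNA isolated, RT-PCR, 6-FAM labelling, HpaI digest, CE fluorescence. DMSO = negative control/baseline, bidirectional fit.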

Assay [5] in a line: ATG_BRE_CIS: Attagene CIS-FACTORIAL HepG2 Assay for human Bone Morphogenetic Protein (BMP) Response Element (BRE) (AID 2282933). The following applies: HepG2 BMP response element reporter, Attagene transcription factor profiling; actives raise or lower the signal. The method in brief:
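Read-out: reporter mRNA induction quantified by RT-PCR and capillary electrophoresis after 24 h chemical exposure of transfected HepG2 cells. Endogenous factor activity on the BMP response element; gain or loss fitted against DMSO baseline.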

Assay [6] concerns the target Transcription factor E2F1 (Homo sapiens) (UniProt Q01094). Kind of assay: ATG_E2F_CIS: Attagene CIS-FACTORIAL HepG2 Assay for human E2F Transcription Factor 1 (AID 2282935). Conditions: HepG2 Attagene cis-reporter, E2F reporter RNA transcripts; actives raise or lower the signal. The method in brief:
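Cis-element reporter mRNA induction in transiently transfected HepG2, 24 h exposure. Activity fitted in both directions relative to DMSO negative control.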

Assay [7] in a line: ATG_EGR_CIS: Attagene CIS-FACTORIAL HepG2 Assay for human Early Growth Response 1 (EGR1) (AID 2282938). The following applies: HepG2 Attagene CIS-FACTORIAL EGR reporter mRNA; actives raise or lower the signal. The method in brief:
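Cell-based multiplex transcription assay: HepG2 carrying transfected cis-element reporter units, 24 h chemical treatment. Fluorescence from capillary electrophoresis of RT-PCR products gives mRNA levels; fitting is bidirectional relative to DMSO.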

A short description of assay [8]: ATG_M_19_CIS: Attagene CIS-FACTORIAL HepG2 Assay for M19 Transcription Factor (Internal Marker) (AID 2282939). The following applies: HepG2 Attagene CIS-FACTORIAL M19 internal marker reporter; actives raise or lower the signal. The method in brief:
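Readout: fluorescent reporter-transcript fragments by capillary electrophoresis after RT-PCR. Human HepG2 liver cells carried transfected MRTU constructs reporting endogenous transcription-factor activity; exposure 24 h. Gain or loss of signal fitted relative to DMSO.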

The nature of assay [9]: ATG_Ets_CIS: Attagene CIS-FACTORIAL HepG2 Assay for human Erythroblast Transformation Specific (ETS) (AID 2282941). The following applies: HepG2 ETS cis-reporter transcription, actives raise or lower the signal. The method in brief: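 Human HepG2 hepatoma cells were transiently transfected with promoter-driven reporter constructs and treated for 24 hours. Reporter transcripts were quantified by RT-PCR with fluorescent primer extension; bidirectional curve fitting used DMSO as reference.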

Assay [10] has as its target Hepatocyte nuclear factor 3-beta (Homo sapiens) (UniProt Q9Y261). Kind of assay: ATG_FoxA2_CIS: Attagene CIS-FACTORIAL HepG2 Assay for human Forkhead box A2 (FOXA2) (AID 2282942). The following applies: HepG2 cis-reporter transcription factor activity, 24 h; actives raise or lower the signal. The method in brief: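 In transiently transfected human HepG2 cells, promoter-driven reporter mRNA levels after 24 h chemical exposure are determined via RT-PCR with capillary electrophoresis. DMSO serves as baseline for bidirectional fitting.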

Assay [11] can be described thus: ATG_FoxO_CIS: Attagene CIS-FACTORIAL HepG2 Assay for human Forkhead box O (FoxO) (AID 2282943). The following applies: HepG2 Attagene cis-reporter, FoxO element, mRNA; actives raise or lower the signal. The method in brief: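 Endogenous transcription factor activity read from multiplexed cis-promoter reporter transcripts in transiently transfected HepG2, 24 h after dosing. Reporter RNA measured via RT-PCR plus capillary electrophoresis of FAM-labeled products; gain or loss relative to DMSO.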

The nature of assay [12]: ATG_GATA_CIS: Attagene CIS-FACTORIAL HepG2 Assay for human GATA Binding Protein (AID 2282944). The following applies: HepG2 GATA cis-element reporter, Attagene multiplex mRNA; actives raise or lower the signal. The method in brief: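 Read-out: fluorescent reporter mRNA fragments resolved by capillary electrophoresis after RT-PCR. Human liver HepG2 cells carried transiently transfected cis-regulated reporter constructs; chemicals incubated 24 h; gain or loss of signal fitted relative to DMSO.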

Assay [13] in a line: ATG_GLI_CIS: Attagene CIS-FACTORIAL HepG2 Assay for human Zinc Finger Protein GLI1 (AID 2282945). Conditions: HepG2, Attagene cis-factorial reporter mRNA, GLI element; actives raise or lower the signal. The method in brief:
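Bidirectional curve fits relative to DMSO, using reporter mRNA levels from RT-PCR plus capillary electrophoresis. Cells were HepG2 transiently carrying cis-regulated reporter constructs, harvested 24 h after dosing.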

Assay [14] can be described thus: ATG_M_06_CIS: Attagene CIS-FACTORIAL HepG2 Assay for M06 Transcription Factor (Internal Marker) (AID 2282950). The following applies: HepG2 Attagene CIS-FACTORIAL M06 internal marker reporter; actives raise or lower the signal. The method in brief:
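Terse: HepG2, transient MRTU transfection (FuGene 6), 24 h dosing; total RNA, oligo(dT) RT, PCR, FAM label, HpaI cut, capillary electrophoresis; bidirectional fit vs DMSO baseline; background-control endpoint.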

A short description of assay [15]: ATG_MRE_CIS: Attagene CIS-FACTORIAL HepG2 Assay for human Metal Responsive Element (MRE) (AID 2282954). The following applies: HepG2 MRE cis-reporter transcription, Attagene multiplex; actives raise or lower the signal. The method in brief:
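Transient MRTU transfection of HepG2 (FuGene 6); 24 h dosing; total RNA → oligo(dT) RT, PCR, 6-FAM primer extension, HpaI cut, CE. Bidirectional fit vs DMSO.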

Assay [16] has as its target Paired box protein Pax-6 (Homo sapiens) (UniProt P26367). Kind of assay: ATG_Pax6_CIS: Attagene CIS-FACTORIAL HepG2 Assay for human Paired Box 6 (PAX6) (AID 2282956). Conditions: HepG2 CIS-FACTORIAL PAX6 reporter transcription, RNA readout; actives raise or lower the signal. The method in brief: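 Multiplexed cis-reporter HepG2 system; 24 h treatment; reporter mRNA read by RT-PCR/CE fluorescence; bidirectional fit vs DMSO.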

The nature of assay [17]: ATG_PXRE_CIS: Attagene CIS-FACTORIAL HepG2 Assay for human Pregnane X Receptor Element (PXRE) (AID 2282957). Conditions: HepG2 Attagene CIS-FACTORIAL PXRE reporter, mRNA; actives raise or lower the signal. The method in brief:
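Transfect HepG2 with MRTUs (cis promoter elements); dose chemical, incubate 24 h; isolate RNA, RT with oligo(dT), PCR, 6-FAM label, HpaI cut, CE. Gain/loss fit vs DMSO.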

Assay [18] is described as follows: ATG_Sox_CIS: Attagene CIS-FACTORIAL HepG2 Assay for human SRY-box transcription factor (SOX) (AID 2282960). Conditions: HepG2 Attagene cis-factorial SOX reporter, mRNA; actives raise or lower the signal. The method in brief:
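After 24 h of chemical treatment, transfected HepG2 reporter cells are lysed for total RNA. Transcript levels come from RT-PCR with labelled primer extension and capillary electrophoresis, analysed bidirectionally versus DMSO.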

Assay [19] has as its target Transcription factor Sp1 (Homo sapiens) (UniProt P08047). In words: ATG_Sp1_CIS: Attagene CIS-FACTORIAL HepG2 Assay for human Specificity Protein 1 (Sp1) (AID 2282961). The following applies: HepG2 Sp1 cis-reporter transcription, actives raise or lower the signal. The method in brief:
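Sp1-driven reporter mRNA, read as capillary electrophoresis fluorescence after RT-PCR, in transiently transfected HepG2 cells dosed for 24 h; signal change in either direction relative to DMSO.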

Assay [20] can be described thus: ATG_SREBP_CIS: Attagene CIS-FACTORIAL HepG2 Assay for human Sterol Regulatory Element Binding (SREBP) (AID 2282962). Conditions: HepG2 Attagene cis-factorial SREBP reporter, mRNA; actives raise or lower the signal. The method in brief: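 mRNA induction of transfected cis-promoter reporters in HepG2 cells, 24 h post-dose. Detection: RT-PCR with 6-FAM-labelled products, HpaI digest, capillary electrophoresis. DMSO served as negative control and baseline.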

The structures appear in SMILES notation. Active and inactive are the calls of the source. The calls were made as follows: active = hit-call score of the fitted dose curve at least 0.9, where 1 is the maximum; inactive = score below 0.9.

Transcription factor E2F1 (Homo sapiens), sequence (Q01094 whole entry, looked up): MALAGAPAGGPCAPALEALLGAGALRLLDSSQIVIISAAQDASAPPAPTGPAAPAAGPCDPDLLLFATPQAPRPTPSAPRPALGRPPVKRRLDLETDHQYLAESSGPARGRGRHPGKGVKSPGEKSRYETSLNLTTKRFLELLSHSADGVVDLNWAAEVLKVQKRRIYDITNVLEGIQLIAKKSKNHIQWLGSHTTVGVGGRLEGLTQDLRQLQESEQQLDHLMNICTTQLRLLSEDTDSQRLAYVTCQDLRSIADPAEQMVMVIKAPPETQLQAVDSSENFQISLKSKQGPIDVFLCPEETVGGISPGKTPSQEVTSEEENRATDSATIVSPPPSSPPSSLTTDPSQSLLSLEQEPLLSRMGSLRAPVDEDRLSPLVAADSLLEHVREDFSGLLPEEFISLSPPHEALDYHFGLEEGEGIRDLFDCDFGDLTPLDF
Paired box protein Pax-6 (Homo sapiens), sequence (P26367 whole entry, looked up): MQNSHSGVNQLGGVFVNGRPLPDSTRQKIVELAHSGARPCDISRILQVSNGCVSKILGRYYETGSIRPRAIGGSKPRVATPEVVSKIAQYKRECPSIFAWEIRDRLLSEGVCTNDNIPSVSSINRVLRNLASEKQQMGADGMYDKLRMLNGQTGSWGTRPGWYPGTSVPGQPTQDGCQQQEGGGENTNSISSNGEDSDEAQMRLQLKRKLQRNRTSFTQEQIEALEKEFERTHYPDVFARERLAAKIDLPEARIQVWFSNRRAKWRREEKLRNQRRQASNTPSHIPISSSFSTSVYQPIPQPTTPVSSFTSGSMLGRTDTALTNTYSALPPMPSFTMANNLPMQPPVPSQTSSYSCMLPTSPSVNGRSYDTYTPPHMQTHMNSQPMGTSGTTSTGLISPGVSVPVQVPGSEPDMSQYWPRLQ
Transcription factor Sp1 (Homo sapiens), sequence (P08047 whole entry, looked up): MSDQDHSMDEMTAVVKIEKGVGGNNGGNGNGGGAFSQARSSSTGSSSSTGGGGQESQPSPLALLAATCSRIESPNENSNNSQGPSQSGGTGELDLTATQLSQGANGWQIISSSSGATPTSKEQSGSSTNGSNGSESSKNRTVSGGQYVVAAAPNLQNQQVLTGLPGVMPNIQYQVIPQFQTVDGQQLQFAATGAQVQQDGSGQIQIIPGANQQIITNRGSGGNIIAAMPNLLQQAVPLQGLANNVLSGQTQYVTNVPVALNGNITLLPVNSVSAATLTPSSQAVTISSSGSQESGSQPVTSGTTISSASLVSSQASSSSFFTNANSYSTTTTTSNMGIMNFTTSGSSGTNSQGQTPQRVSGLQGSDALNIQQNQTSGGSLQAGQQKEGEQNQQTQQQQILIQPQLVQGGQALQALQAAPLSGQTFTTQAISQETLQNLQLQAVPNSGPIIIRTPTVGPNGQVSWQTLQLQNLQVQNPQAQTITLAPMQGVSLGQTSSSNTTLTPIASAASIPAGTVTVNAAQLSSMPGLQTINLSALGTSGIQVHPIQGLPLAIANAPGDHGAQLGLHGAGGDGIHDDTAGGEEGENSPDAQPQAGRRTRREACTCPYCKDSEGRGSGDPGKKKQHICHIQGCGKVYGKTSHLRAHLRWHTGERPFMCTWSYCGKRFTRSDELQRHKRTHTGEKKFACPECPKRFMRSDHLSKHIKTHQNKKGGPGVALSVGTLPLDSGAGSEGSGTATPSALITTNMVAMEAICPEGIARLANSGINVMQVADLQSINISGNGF
Hepatocyte nuclear factor 3-beta (Homo sapiens), sequence (Q9Y261 whole entry, looked up): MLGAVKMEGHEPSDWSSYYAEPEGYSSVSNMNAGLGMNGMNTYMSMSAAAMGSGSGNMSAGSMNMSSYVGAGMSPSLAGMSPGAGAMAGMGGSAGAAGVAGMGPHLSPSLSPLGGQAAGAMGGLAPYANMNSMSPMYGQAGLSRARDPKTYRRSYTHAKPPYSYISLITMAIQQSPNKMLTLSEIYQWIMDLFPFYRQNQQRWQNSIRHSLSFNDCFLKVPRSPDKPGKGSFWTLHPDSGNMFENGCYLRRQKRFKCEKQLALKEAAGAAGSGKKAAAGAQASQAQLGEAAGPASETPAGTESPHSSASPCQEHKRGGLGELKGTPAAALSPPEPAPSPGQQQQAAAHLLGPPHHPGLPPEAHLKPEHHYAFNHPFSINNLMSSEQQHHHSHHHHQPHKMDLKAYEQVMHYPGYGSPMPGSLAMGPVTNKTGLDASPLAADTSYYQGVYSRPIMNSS
CCAAT/enhancer-binding protein beta (Homo sapiens), sequence (P17676 whole entry, looked up, the tested form may be a part): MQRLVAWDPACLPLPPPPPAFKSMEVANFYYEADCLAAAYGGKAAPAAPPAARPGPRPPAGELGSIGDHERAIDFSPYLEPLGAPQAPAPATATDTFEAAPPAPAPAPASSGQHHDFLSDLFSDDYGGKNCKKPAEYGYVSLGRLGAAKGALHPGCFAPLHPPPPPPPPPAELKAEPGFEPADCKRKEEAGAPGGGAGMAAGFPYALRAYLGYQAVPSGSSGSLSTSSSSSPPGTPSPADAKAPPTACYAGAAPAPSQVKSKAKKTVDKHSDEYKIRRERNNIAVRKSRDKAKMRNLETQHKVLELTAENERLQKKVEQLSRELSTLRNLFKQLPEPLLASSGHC

On to `CC1CCCC1.[C-]#[O+].[C-]#[O+].[C-]#[O+].[Mn]`, for which the call in assay [1], in [2], in assay [3], in assay [4], in assay [5] and in [6] was inactive. For the same compound, the compound was called inactive in assay [7], in assay [8], in assay [9], in [10], in assay [11] and in [12]. For the same compound, the call in assay [13], in [14], in assay [15], in [16], in assay [17] and in [18] was inactive. In addition, the result in [19] and in assay [20] was inactive.
In the case of `[CH3][Sn]([CH3])([Cl])[Cl]`, the compound was classed as inactive in assay [1], in assay [2], in assay [3], in assay [4], in [5] and in assay [6]. The result in assay [7], in [8], in assay [9], in [10], in assay [11] and in assay [12] was inactive. In addition, the outcome in assay [13], in assay [14], in assay [15], in assay [16], in [17] and in [18] was inactive. Moreover, the compound was classed as inactive in [19] and in assay [20].
One may read the AC50 as the concentration at which the activity in the assay is half-maximal. Consider `CC(C)[C@@H](C(=O)O[C@@H](C#N)c1cccc(Oc2ccccc2)c1)c1ccc(Cl)cc1`, for which the compound was classed as inactive in assay [1], in [2], in assay [4], in [5], in assay [6] and in assay [7]. The outcome in assay [8], in [9], in assay [10], in assay [11], in [12] and in [13] was inactive. Further, the call in assay [14], in assay [15], in assay [16], in assay [18], in assay [19] and in assay [20] was inactive. In addition, the AC50 in [3] was 9.57 µM (active); in [17] it was 678 nM (active).
